A short description of assay [1]: P-glycoprotein substrates identified in KB-8-5-11 adenocarcinoma cell line, qHTS therapeutic library screen (AID 1346987). Note: nearly all actives have a fitted effect of over 65% in size. The method in brief:
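P-gp-mediated resistance screen: KB-8-5-11 cells treated 72 h with compounds in dose-response. CellTiter-Glo viability.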
A general note: In qHTS, concentration-response curves come from the screen itself.

Assay [2] in a line: NS1 protein of Zika virus - qHTS assay to identify small molecule inhibitors in human HEK 293 cells (AID 1347053). Note: nearly all actives have a fitted effect of over 55% in size. The method in brief:
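HEK 293; 20 h pre-culture, 37 C/5% CO2; cpd 1 h pre-infection; ZIKV MR766, MOI = 0.5, 24 h, 37 C; TR-FRET NS1 readout (two anti-NS1 Abs); norm. to no-virus vs infected.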

“And” between values parts separate entries of the source, which are not always exact repeats. Identical values can stand only once. Inconclusive results are not listed. The source made the active and inactive calls. Calls come from the whole dose curve; as a rule, active = well fitted curve in the direction sought with a large enough effect; inconclusive = small, poorly fitted or top-dose-only effect, or another doubt; inactive = no such curve, though single readings can be large; an effect the other way counts as inactive or inconclusive.
Potency is the fitted concentration of half-maximal effect.

With `NC1(C(=O)N[C@@H](CCO)c2ccc(Cl)cc2)CCN(c2ncnc3[nH]ccc23)CC1`, the Potency entry in assay [1] and in assay [2] was “inactive” in each case.
With `CC1=C(C(=O)Nc2cc3cn[nH]c3cc2F)C(c2ccc(C(F)(F)F)cc2)CC(=O)N1` (stereo not drawn), the Potency result in assay [1] and in assay [2] was “inactive” throughout.
For the compound `O=C(O)C1=NC(C(=O)O)CC(C=CN2c3cc(O)c(OC4OC(CO)C(O)C(O)C4O)cc3CC2C(=O)O)=C1` (stereo not drawn), the Potency result in assay [1] and in assay [2] was “inactive” each time.
For the compound `CC1=C(CC(=O)O)c2cc(F)ccc2C1=Cc1ccc(S(C)=O)cc1` (stereo not drawn), the Potency entry in assay [1] and in assay [2] was “inactive” throughout.
On to `CC[C@H](CC#N)OC(=O)N[C@@H](C)c1cccc(NC(=O)Nc2ccc(-c3cnco3)c(OC)c2)c1`, for which the Potency in assay [1] is 5.9 µM (active) and 5.8 µM (active); in assay [2] it was 235 nM (active).
On to `CNC(=O)[C@H](Cc1ccccc1)NC(=O)[C@H](CC(C)C)[C@H](CSc1cccs1)C(=O)NO`, for which the Potency result in assay [1] and in assay [2] was “inactive” throughout.
Turning to `C=CC[N+]1([C@H]2C[C@H]3[C@@H]4CC[C@H]5C[C@H](O)[C@@H](N6CCOCC6)C[C@]5(C)[C@@H]4CC[C@]3(C)[C@H]2OC(C)=O)CCCC1`, the Potency result in assay [1] and in assay [2] was “inactive” in each case.
Take `Nc1ncnc2c1ncn2[C@@H]1O[C@H](CO)[C@@H](O)[C@@H]1O`: the Potency entry in assay [1] and in assay [2] was “inactive” each time.
With `CCc1cc(-c2n[nH]c(C)c2-c2ccc3c(c2)OCCO3)c(O)cc1O`, the Potency in assay [1] is 9.35 µM (active). In addition, the Potency entry in assay [2] was “inactive”.
For `O=C1Nc2ccc(I)cc2C1=Cc1cc(Br)c(O)c(Br)c1` the same measures were “inactive” and “inactive”.
As for `CO[C@H]1O[C@@H]2O[C@@]3(C)CC[C@@H]4[C@@H](C)CC[C@@H]([C@H]1C)[C@@]24OO3`, the Potency result in assay [1] and in assay [2] was “inactive” each time.
Take `COc1c(C)c2c(c(O)c1CC=C(C)CCC(=O)OCCN1CCOCC1)C(=O)OC2`: the Potency in assay [1] was 7.43 µM (active); in assay [2], 526 nM (active).
As for `CCOC(=O)[C@H]1O[C@H]1C(=O)N[C@@H](CC(C)C)C(=O)NCCC(C)C`, the Potency result in assay [1] and in assay [2] was “inactive” each time.
Regarding `N#Cc1c(N(CC(=O)O)CC(=O)O)sc(C(=O)O)c1CC(=O)O`, the Potency entry in assay [1] and in assay [2] was “inactive” throughout.
As for `CCCCN(CCCC)CC(O)c1cc(Cl)cc2c1-c1ccc(Cl)cc1C2=Cc1ccc(Cl)cc1` (stereo not drawn), the Potency result in assay [1] and in assay [2] was “inactive” in each case.
On to `COc1cc(F)c(C(C)C)cc1-c1ccc(C(F)(F)F)cc1CN1C(=O)O[C@H](c2cc(C(F)(F)F)cc(C(F)(F)F)c2)[C@@H]1C`, for which the Potency entry in assay [1] and in assay [2] was “inactive” each time.
On to `COc1c(C)c2c(c(O)c1CC=C(C)CCC(=O)O)C(=O)OC2`, for which the Potency is 6.62 µM (active) in assay [1] and 526 nM (active) in assay [2].
For `CC(C)[C@H](O)C(=O)N[C@@H](C)C(=O)N[C@@H]1C(=O)N(C)CCc2ccccc21` the same measures were “inactive” and “inactive”.
With `O=C(Nc1ccccc1)Nc1ccc(-c2ccc(C(=O)[C@H]3CCC[C@H]3C(=O)O)cc2)cc1`, the Potency result in assay [1] and in assay [2] was “inactive” throughout.
`Nc1ccc(-c2ccc3ncc4ccc(=O)n(-c5cccc(C(F)(F)F)c5)c4c3c2)cn1`: the Potency in assay [1] was 1 nM (active) and 36.6 nM (active); in assay [2] it was 41.8 nM (active).
For `CN1CCN2c3ncccc3Cc3ccccc3C2C1` (stereo not drawn), the Potency entry in assay [1] and in assay [2] was “inactive” throughout.
For the compound `COc1cc2ncn(-c3cc(OCc4ccccc4S(C)(=O)=O)c(C#N)s3)c2cc1OC`, the Potency entry in assay [1] and in assay [2] was “inactive” throughout.
As to `C=C[C@@H]1CN2CCC1C[C@@H]2C(O)c1ccnc2ccc(OC)cc12` (stereo partly drawn), the Potency result in assay [1] and in assay [2] was “inactive” throughout.
Take `c1cc(OCCN2CCCCC2)cc(-c2n[nH]c3ccc(-c4ncn[nH]4)cc23)c1`: the Potency result in assay [1] and in assay [2] was “inactive” each time.
In the case of `N[C@@H](CC(=O)N1CCn2c(nnc2C(F)(F)F)C1)Cc1cc(F)c(F)cc1F`, the Potency result in assay [1] and in assay [2] was “inactive” throughout.
`CNc1nc(Nc2ccc(C(=O)N3CCOCC3)cc2OC)ncc1Cl`: the Potency entry in assay [1] and in assay [2] was “inactive” in each case.
Take `COc1cc(Cl)cn2c(-c3cccc(NC4CNC4)n3)cnc12`: the Potency entry in assay [1] and in assay [2] was “inactive” throughout.
On to `CC(C)(F)C[C@H](N[C@@H](c1ccc(-c2ccc(S(C)(=O)=O)cc2)cc1)C(F)(F)F)C(=O)NC1(C#N)CC1`, for which the Potency entry in assay [1] and in assay [2] was “inactive” in each case.
For `O=C(O)C1=CC(O)C(O)[C@H](O)C1` (stereo partly drawn), the Potency entry in assay [1] and in assay [2] was “inactive” throughout.
For the compound `O=C1NC(=O)C(=Cc2ccc(-c3ccc(F)cc3O)o2)S1`, the Potency result in assay [2] was “inactive”.
For the compound `C[C@@H]1O[C@@H](O[C@H]2CC[C@@]3(C)[C@H](CC[C@@H]4[C@H]3C[C@@H](O)[C@]3(C)[C@@H](C5=CC(=O)OC5)CC[C@]43O)C2)C[C@H](O)[C@@H]1O[C@H]1C[C@H](O)[C@H](O[C@H]2C[C@H](O)[C@@H](O)[C@@H](C)O2)[C@H](C)O1` (stereo in doubt), the Potency in assay [2] is 136 nM (active).
Turning to `Cc1ccccc1-n1c(Cn2nc(-c3cccc(O)c3)c3c(N)ncnc32)nc2cccc(C)c2c1=O`, the Potency result in assay [1] and in assay [2] was “inactive” in each case.
With `C[C@H]1COC2=C1C(=O)C(=O)c1c2ccc2c1CCCC2(C)C`, the Potency result in assay [2] was “inactive”.
Consider `Cc1ccc(NC(=O)Nc2cc(C(F)(F)F)ccc2F)cc1Nc1ccc2c(c1)NC(=O)C2=Cc1ccc[nH]1`, for which, in assay [1], the Potency was 10.5 µM (active). Moreover, the Potency entry in assay [2] was “inactive”.
Consider `N#CC1(c2cccc(C(=O)Nc3cc(Oc4ccc5nc(NC(=O)C6CC6)sc5n4)ccc3F)c2Cl)CC1`, for which the Potency in assay [2] was 2350 nM (active).
For the compound `CCOc1ccccc1N=Nc1c(C)[nH]n(-c2nc(-c3ccccc3)cs2)c1=O`, the Potency result in assay [1] and in assay [2] was “inactive” throughout.

Values taken from PubChem BioAssay (NCATS).
